# Screens deposited in PubChem BioAssay by several laboratories.
# Rows were chosen to be rich in hits. Some 27% of all compounds tested hit in one or more screens of this group.
# CYP2C19 inh – blocks human cytochrome P450 2C19; P33261; CYP2C19 Supersomes, luciferin-H EGE luminescence, 30 min; inhibition, % at 5 µM; 21% of 96,000 active; AID 778;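 active means CYP2C19 inhibition above a set limit at 5 µM in the primary screen, cut at about 50% in these data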;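 further: plate controls were negative control wells for no effect and 2.5 mM tranylcypromine positive control for full effect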
# CYP2C9 activ – CYP2C9 (human) activation. P11712. recombinant CYP2C9, luciferin-H conversion, luminescence; active compounds read high; factor 1 = untreated enzyme, 0 = blocked. activation factor at 5 µM. 1.4% of 96,000 active;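 active means activation factor of 2 or more for CYP2C9 at a 5 µM dose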;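 further: 0 = sulfaphenazole-blocked wells and 1 = vehicle-only wells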
# Target sequence (P11712 whole entry, looked up): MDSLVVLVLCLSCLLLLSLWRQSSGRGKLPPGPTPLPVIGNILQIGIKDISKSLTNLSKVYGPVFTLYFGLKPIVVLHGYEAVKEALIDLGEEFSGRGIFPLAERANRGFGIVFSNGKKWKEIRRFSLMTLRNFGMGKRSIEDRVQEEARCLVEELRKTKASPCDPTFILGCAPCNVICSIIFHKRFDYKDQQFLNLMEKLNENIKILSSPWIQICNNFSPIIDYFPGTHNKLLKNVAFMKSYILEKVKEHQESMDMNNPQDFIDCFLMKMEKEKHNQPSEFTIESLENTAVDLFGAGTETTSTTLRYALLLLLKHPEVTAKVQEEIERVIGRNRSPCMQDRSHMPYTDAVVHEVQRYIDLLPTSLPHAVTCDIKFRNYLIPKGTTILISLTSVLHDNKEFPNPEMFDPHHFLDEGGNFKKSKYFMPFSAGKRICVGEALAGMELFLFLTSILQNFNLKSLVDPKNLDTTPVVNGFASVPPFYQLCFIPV
# CYP2C9 inh – human CYP2C9 inhibition. CYP2C9 Supersomes, luciferin-H conversion, luminescence. inhibition, % at 5 µM. 20% of 96,000 active. AID 777;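 active means blocking of liver enzyme CYP2C9 beyond about 50% at 5 µM, limit read from the data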
# CYP2C19 activ – activators of human cytochrome P450 2C19. recombinant CYP2C19, luciferin-H EGE luminescence; active compounds read high; 0 = fully inhibited enzyme, 1 = untreated enzyme. 96,000 tested, under 10 active. activation factor at 5 µM;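 active means activation factor of at least 2 at 5 µM in the primary screen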;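 further: 0 = wells with 2.5 mM tranylcypromine and 1 = vehicle-only wells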
# Cav3 T inh – inhibitors of human Cav3.2 T-type calcium channel; Cav3.2-expressing cells, Fluo-4 calcium fluorescence FDSS; active compounds read low; B-score at 10 µM; 4% of 100,000 active; AID 449739;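 active means single-dose well whose peak fluorescence ratio is a statistical outlier from its plate by either plate-standardised score or position-corrected B-score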
# Starred values were filed as active, the others as inactive; . = no result given.
SMILES,CYP2C19 inh,CYP2C9 activ,CYP2C9 inh,CYP2C19 activ,Cav3 T inh
CCCc1[nH][nH]c(=O)c1C(c1cccc(Cl)c1)C(C#N)C#N (stereo not given),75*,0.3,75*,0.3,-1.9
O=C(CN1CCC(O)(c2ccc3c(c2)OCO3)CC1)OC1CCCCC1,54*,0.6,36,0.5,0.038
Cc1cc(C)n(CCOc2ccc(Cl)cc2Cl)n1,97*,1.1,-7,0,-0.18
CCC(=O)N1CCc2cc(S(=O)(=O)CCC(=O)NCCc3ccc(OC)c(OC)c3)ccc21,28,0.4,55*,0.7,-0.0037
C/C(=C\c1ccccc1)CN(C)CCN(C)C,-10,1.3,-28,1.1,0.24
COc1cccc(-n2c(SCC(=O)N3c4ccccc4CC3C)nnc2-c2ccco2)c1 (stereo not given),80*,0.1,92*,0.2,-3.7*
Cc1nc2nc[nH]n2c(=O)c1NC(=O)c1c(-c2ccccc2Cl)noc1C,5,0.6,39,1,-0.095
CC(C)C(=O)N1CCC(CN=CC2=C(O)CC(C)(C)CC2=O)CC1,.,.,.,.,0.34
CCOC(=O)c1[nH]c(C)c(C(=O)Nc2cccc(Cl)c2C)c1C,17,0.6,43,0.8,-2.1
Cc1cccc(Nc2nc(NCc3ccco3)nc(N3CCOCC3)n2)c1,82*,0.1,92*,0.2,-4.7*
O=c1c2ccccc2nc2n1CC/C2=C/N1CCN(c2cccc(C(F)(F)F)c2)CC1,8,1.2,-16,0.9,0.18
Cn1c(=O)n(CCN2CCOCC2)c(=O)c2c1nc1n2CCN1c1ccc(Oc2ccccc2)cc1,12,1,1,0.9,.
Cc1cc(C)n2nc(C(=O)Nc3ccc4c(c3)OCO4)nc2n1,7,1,4,0.9,0.1
O=c1c2cc(N3CCOCC3)ccc2[nH]c(=S)n1CC1CCCO1 (stereo not given),15,0.4,62*,0.9,-2
CC1CCc2c(C(=O)N3CCN(S(=O)(=O)c4cccs4)CC3)csc2C1 (stereo not given),78*,0.2,77*,0.2,-2.4
CSc1nc2ccccc2c(=O)n1N,26,0.9,8,0.7,-0.087
Clc1ccc(Cn2nnc(-c3ccc(N4CCOCC4)cc3)n2)cc1,-22,1.1,-11,1.2,-0.55
CCN(CC(=O)NCc1cccs1)C(=O)c1cc(S(=O)(=O)N2CCOCC2)ccc1C,34,0.8,20,0.7,0.42
CCOc1ccc(N(CC(=O)NCc2ccccc2OC)S(C)(=O)=O)cc1,21,0.9,14,0.8,-0.26
COC(=O)c1ccc(NC(=O)CSc2nnc(-c3ccccc3)n2C)cc1,.,.,.,.,0.86
Cc1nc(SCC(=O)c2ccc(Cl)cc2)c([N+](=O)[O-])[nH]1,53*,0.5,48,0.5,0.12
Cc1ccc(NC(=O)CSc2nc(NS(=O)(=O)c3ccc(C)cc3)cc(=O)[nH]2)cc1,28,0.4,65*,0.7,-0.48
COc1cccc(-c2nc(CS(=O)(=O)CC(=O)NCCCN3CCc4ccccc4C3)c(C)o2)c1,10,0.8,16,0.9,-5.7*
CC(=O)Nc1ccc(S(=O)(=O)NCc2ccc3c(c2)cc(C)n3C)cc1,33,0.5,47,0.7,-0.19
Cc1n[nH]c(C)c1SCC(=O)Nc1ccc(F)cc1,.,.,.,.,-1.4
SMILES,CYP2C19 inh,CYP2C9 activ,CYP2C9 inh,CYP2C19 activ,Cav3 T inh
COC(=O)COc1ccc(S(=O)(=O)NCCC2=CCCCC2)cc1C,99*,0.9,8,0,-2.6
O=S(=O)(Nc1ccc(Oc2ncccn2)c(Cl)c1)c1ccc(Cl)cc1,99*,0,99*,0,-1.9
O=C(NCCOc1ccccc1Cl)c1cc(F)c(F)cc1Cl,32,1.8,-78,0.7,-0.94
CCOC(=O)N1CCN(S(=O)(=O)c2ccc(OCC)c(C)c2)CC1,96*,1.7,-66,0,.
Cc1ccc(Sc2ccc(NC(=O)c3ccc(S(C)(=O)=O)cc3Cl)cc2)cc1,-12,1.2,-18,1.1,0.14
COC(=O)c1sccc1NC(=S)N1CC(C)CC(C)C1 (stereo not given),83*,0.3,70*,0.2,-1.4
COc1ccc(NC(=O)CN2CCN(c3ccccc3F)CC2)cc1,55*,0.3,68*,0.4,0.45
Nc1ccc(Cl)cc1/C(=N/O)c1ccccc1,78*,0.4,56*,0.2,-1.1
Cn1c(C(=O)NCC2CCCO2)cc2c(=O)[nH]c3ccccc3c21 (stereo not given),.,.,.,.,0.62
Cc1cc(NC(=O)Cn2nnc3sc4c(c3c2=O)CCCC4)no1,6,0.8,21,0.9,0.6
O=C(Nc1ccc(Cc2ccncc2)cc1)C1CCC(N2C(=O)C3C4C=CC(C4)C3C2=O)CC1 (stereo not given),96*,0,95*,0,0.062
CN1CCN(S(=O)(=O)c2ccc(NC(=O)c3cccs3)cc2)CC1,-14,1.1,-8,1.1,-0.99
